Assay results taken from PubChem BioAssay (NCI).
Compounds without any hit were thinned out: in the full panel of roughly 83,000, 20% have a hit.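 Cell lines were cultured in 96-well plates, exposed to a single compound concentration, and assessed for percent growth 48 hours later.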 A number with no mark means an inactive call. The source made the active and inactive calls. Rule for the calls: active = growth percent below 10; inactive = the rest.

These compounds were tested on HCT-15 colon (assay: NCI-60 one-dose screen, 48 h (100 = growth as untreated, 0 = no growth, -100 = all killed)). Conditions: 10 µM unless noted.

Row | Compound | growth
1 | S=c1sc2c(Cl)nc(-c3cccnc3)nc2n1-c1ccccc1 | -32.6% (active)
2 | C=C(C)[C@@H]1CC[C@]2(CO)CC[C@]3(C)[C@H](CC[C@@H]4[C@@]5(C)CC[C@H](NCO)C(C)(C)[C@@H]5CC[C@]43C)[C@@H]12 | -80.7% (active)
3 | CN(C)Cc1ccc(O)c(C(=O)O)c1 | 107%
4 | CCCn1cc2c(=O)nc3sc(Cc4ccccc4)c(C)n3c2n1 | 106%
5 | CN(/C(N)=N/N=C/c1c2ccccc2cc2ccccc12)C1CCCCC1 | 25.5%
6 | CC(=O)n1nc(C(=O)OC(C)(C)c2ccccc2)c2ccccc21 | 101%
7 | CS(=O)(=O)c1ccc(-c2cnn3ccc(-c4cccc(S(=O)(=O)C5CC5)c4)nc23)cc1 | 57%
8 | COc1ccc(/C=C(\C#N)n2nnc3ccc(Cl)cc32)cc1 | 38.9%
9 | Oc1c(Br)cc(Br)c2ccc(Cn3cc(-c4ccc(C(F)(F)F)cc4)nn3)nc12 | 25.2%
10 | Cc1sc2nc(NCCc3c[nH]c4ccc(Cl)cc34)[nH]c(=O)c2c1C | 7.96% (active)
11 | CCN1C(=S)N(c2ccccc2)C2NC(=S)N(/N=C/C=C/c3ccccc3OC)C21 (stereo not given) | 12.9%
12 | CCN(C)S(=O)(=O)Nc1cccc(Nc2ncnc3cc(NC(=O)CCl)ccc23)c1Cl | -12.3% (active)
13 | Cn1c(I)c(C#CCO[Si](C)(C)C(C)(C)C)c(=O)[nH]c1=O | 91%
14 | Nc1[nH]n2cc(-c3ccccc3)nc2c1N=Nc1ccc(S(N)(=O)=O)cc1 | 22.8%
15 | COc1cc(OC)c(NC(=O)c2cc3ccccc3cc2O)cc1Cl | 48.5%
16 | Cc1cn(-c2cc(NC(=O)c3cccc(C#Cc4cccc5[nH]nc(N)c45)c3)cc(C(F)(F)F)c2)cn1 | 25.8%
17 | CCOC(=O)C/C(=N\Nc1cc(=O)[nH]c2ccc(Br)cc12)C(=O)OCC | 99.3%
18 | CS(=O)(=O)Nc1cc(-c2ccc3ncnc(Nc4ccc5c(cnn5Cc5ccc(F)cc5)c4)c3c2)cnc1Cl | 82.1%
19 | CCCCNC(=O)Oc1ccc(/C(=C(/C)Cc2ccc(OC)cc2)c2ccc(OCCN(CC)CC)cc2)cc1 | 41%
20 | COc1ccc(-c2nc3c(ncc4ccc(=O)[nH]c43)s2)cc1 | 73.6%

Row | Compound | growth
21 | COc1c(C(=O)Nc2ccc(C)c(Br)c2)ccc2ccccc12 | 61.2%
22 | O=C(Nc1nc2ccccc2s1)c1ccc(F)cc1 | 85.5%
23 | CN(C)c1ccc(C(=O)OCCCCCCl)cc1 | 100%
24 | Cn1ccnc1C(=O)/C=C/c1ccc(CC(=O)Nc2cc(C(F)(F)F)cc(C(F)(F)F)c2)cc1 | 53%
25 | c1ccc(-c2oc(-c3ccccc3)c(CN3CCCCC3)c2CN2CCCCC2)cc1 | 19.4%
26 | O=C1/C(=C/c2ccccc2Br)COc2ccc(O)cc21 | 40.7%
27 | COc1ccc(/C=C/C(=O)c2cc3c(N)c(C(=O)Nc4cccc5ccccc45)sc3nc2C)cc1 | 44.1%
28 | CC(C)c1ccc(C(=O)Nc2sc3c(c2C(N)=O)CCC(=O)C3)cc1 | -15.7% (active)
29 | C=C(C)[C@@H]1CC[C@]2(C(=O)N3CCOCC3)CC[C@]3(C)[C@H](CC[C@@H]4[C@@]5(C)C/C(=C/c6ccncc6)C(=O)C(C)(C)[C@@H]5CC[C@]43C)[C@@H]12 | 42.6%
30 | Cc1cn(-c2cc(NC(=O)c3cncc(C#Cc4cnc(N)c5ncccc45)c3)cc(C(F)(F)F)c2)cn1 | 59.6%
31 | Nc1nc2ccccc2c2c1S(=O)(=O)c1ccc(Cl)cc1C2=O | 1.95% (active)
32 | CCC(=C(c1ccc(OCCN2CCCCC2)cc1)c1ccc(OCCN2CCCCC2)cc1)c1ccc(Cl)cc1 | -84.9% (active)
33 | O=C1C(Cl)=C(Nc2ccc(S(=O)(=O)N3CCOCC3)cc2)C(=O)c2ccccc21 | 36.2%
34 | COc1ccc(C/C(C)=C(\c2ccc(Cl)cc2)c2ccc(OCCN3CCCCC3)cc2)cc1 | 84.3%
35 | COc1cc2c(cc1OC)C(C)N(S(N)(=O)=O)CC2 (stereo not given) | 102%
36 | Cc1[nH]c(=O)[nH]c(=O)c1Br | 106%
37 | Clc1cccc(Nc2ncnc3ccc(-c4cnc5[nH]ccc5c4)cc23)c1 | 69.4%
38 | CCCCNC(=O)Oc1ccc(/C(=C(/C)Cc2ccc(OC)cc2)c2ccc(OCCN3CCCC3)cc2)cc1 | 13.5%
39 | C#CCOC(=O)/C=C/c1cn(-c2ccccc2)nc1-c1ccc(OC)cc1 | 94.1%
40 | COC(=O)[C@]1(C)CCC[C@]2(C)[C@H]3C[C@H]4C(C(C)C)=C[C@]3(CC[C@H]21)[C@@H]1C(=O)CC[C@H](OCCC#N)[C@@H]14 | 84.9%

These compounds were tested on HT29 colon in the same assay as above. Conditions: 10 µM unless noted.

Row | Compound | growth
41 | S=c1sc2c(Cl)nc(-c3cccnc3)nc2n1-c1ccccc1 | -53.8% (active)
42 | C=C(C)[C@@H]1CC[C@]2(CO)CC[C@]3(C)[C@H](CC[C@@H]4[C@@]5(C)CC[C@H](NCO)C(C)(C)[C@@H]5CC[C@]43C)[C@@H]12 | -39.4% (active)
43 | CN(C)Cc1ccc(O)c(C(=O)O)c1 | 107%
44 | CCCn1cc2c(=O)nc3sc(Cc4ccccc4)c(C)n3c2n1 | 98%
45 | CN(/C(N)=N/N=C/c1c2ccccc2cc2ccccc12)C1CCCCC1 | 17.9%
46 | CC(=O)n1nc(C(=O)OC(C)(C)c2ccccc2)c2ccccc21 | 97.5%
47 | CS(=O)(=O)c1ccc(-c2cnn3ccc(-c4cccc(S(=O)(=O)C5CC5)c4)nc23)cc1 | 34%
48 | COc1ccc(/C=C(\C#N)n2nnc3ccc(Cl)cc32)cc1 | 26.3%
49 | Oc1c(Br)cc(Br)c2ccc(Cn3cc(-c4ccc(C(F)(F)F)cc4)nn3)nc12 | 59%
50 | Cc1sc2nc(NCCc3c[nH]c4ccc(Cl)cc34)[nH]c(=O)c2c1C | 19.6%
51 | CCN1C(=S)N(c2ccccc2)C2NC(=S)N(/N=C/C=C/c3ccccc3OC)C21 (stereo not given) | 1.16% (active)
52 | CCN(C)S(=O)(=O)Nc1cccc(Nc2ncnc3cc(NC(=O)CCl)ccc23)c1Cl | -56.9% (active)
53 | Cn1c(I)c(C#CCO[Si](C)(C)C(C)(C)C)c(=O)[nH]c1=O | 113%
54 | Nc1[nH]n2cc(-c3ccccc3)nc2c1N=Nc1ccc(S(N)(=O)=O)cc1 | 38.8%
55 | COc1cc(OC)c(NC(=O)c2cc3ccccc3cc2O)cc1Cl | 101%
56 | Cc1cn(-c2cc(NC(=O)c3cccc(C#Cc4cccc5[nH]nc(N)c45)c3)cc(C(F)(F)F)c2)cn1 | 18.4%
57 | CCOC(=O)C/C(=N\Nc1cc(=O)[nH]c2ccc(Br)cc12)C(=O)OCC | 107%
58 | CS(=O)(=O)Nc1cc(-c2ccc3ncnc(Nc4ccc5c(cnn5Cc5ccc(F)cc5)c4)c3c2)cnc1Cl | 53.3%
59 | CCCCNC(=O)Oc1ccc(/C(=C(/C)Cc2ccc(OC)cc2)c2ccc(OCCN(CC)CC)cc2)cc1 | 6.03% (active)
60 | COc1ccc(-c2nc3c(ncc4ccc(=O)[nH]c43)s2)cc1 | 81.1%

Row | Compound | growth
61 | COc1c(C(=O)Nc2ccc(C)c(Br)c2)ccc2ccccc12 | 78.5%
62 | O=C(Nc1nc2ccccc2s1)c1ccc(F)cc1 | 108%
63 | CN(C)c1ccc(C(=O)OCCCCCCl)cc1 | 99.1%
64 | Cn1ccnc1C(=O)/C=C/c1ccc(CC(=O)Nc2cc(C(F)(F)F)cc(C(F)(F)F)c2)cc1 | 66.4%
65 | c1ccc(-c2oc(-c3ccccc3)c(CN3CCCCC3)c2CN2CCCCC2)cc1 | 10.9%
66 | O=C1/C(=C/c2ccccc2Br)COc2ccc(O)cc21 | 48.8%
67 | COc1ccc(/C=C/C(=O)c2cc3c(N)c(C(=O)Nc4cccc5ccccc45)sc3nc2C)cc1 | 70.2%
68 | CC(C)c1ccc(C(=O)Nc2sc3c(c2C(N)=O)CCC(=O)C3)cc1 | 5.66% (active)
69 | C=C(C)[C@@H]1CC[C@]2(C(=O)N3CCOCC3)CC[C@]3(C)[C@H](CC[C@@H]4[C@@]5(C)C/C(=C/c6ccncc6)C(=O)C(C)(C)[C@@H]5CC[C@]43C)[C@@H]12 | 33.8%
70 | Cc1cn(-c2cc(NC(=O)c3cncc(C#Cc4cnc(N)c5ncccc45)c3)cc(C(F)(F)F)c2)cn1 | 35.4%
71 | Nc1nc2ccccc2c2c1S(=O)(=O)c1ccc(Cl)cc1C2=O | 7.01% (active)
72 | CCC(=C(c1ccc(OCCN2CCCCC2)cc1)c1ccc(OCCN2CCCCC2)cc1)c1ccc(Cl)cc1 | -74.6% (active)
73 | O=C1C(Cl)=C(Nc2ccc(S(=O)(=O)N3CCOCC3)cc2)C(=O)c2ccccc21 | 49.2%
74 | COc1ccc(C/C(C)=C(\c2ccc(Cl)cc2)c2ccc(OCCN3CCCCC3)cc2)cc1 | 81.2%
75 | COc1cc2c(cc1OC)C(C)N(S(N)(=O)=O)CC2 (stereo not given) | 99.8%
76 | Cc1[nH]c(=O)[nH]c(=O)c1Br | 131%
77 | Clc1cccc(Nc2ncnc3ccc(-c4cnc5[nH]ccc5c4)cc23)c1 | 54.1%
78 | CCCCNC(=O)Oc1ccc(/C(=C(/C)Cc2ccc(OC)cc2)c2ccc(OCCN3CCCC3)cc2)cc1 | -11.3% (active)
79 | C#CCOC(=O)/C=C/c1cn(-c2ccccc2)nc1-c1ccc(OC)cc1 | 83.2%
80 | COC(=O)[C@]1(C)CCC[C@]2(C)[C@H]3C[C@H]4C(C(C)C)=C[C@]3(CC[C@H]21)[C@@H]1C(=O)CC[C@H](OCCC#N)[C@@H]14 | 69.6%
